# Results: PubChem BioAssay
# How the values were obtained:
# [1] = test system: Human papillomavirus type 1a protein E7 (residues 44-93); test: HPV1a E7 fragment binders on microarrays, primary screen, biochemical, small-molecule microarray, residues 44-93, 635 nm fluorescence (AID 1108); conditions: small-molecule microarray binding, fluorescence 635 nm; higher = more signal;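 note: E7 fragment applied at 1 µg/mL in TBST for 1 h at 4 C; score combines spot fluorescence with its signal to noise ratio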
# [2] = modulators of HCV replicon luciferase signal, primary screen, HCV replication inhibitor project, Huh7 cells, luciferase reporter (AID 1109); conditions: 48 h, higher = more signal;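 note: huh7 hepatoma cells harbouring a luciferase neomycin HCV replicon reporter; luciferase luminescence as measure of HCV replicon replication; test concentration not given here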
# [3] = biological target: Left-right determination factor 2 (Homo sapiens) (UniProt O00292); test: LEFTY2 binders on small-molecule microarrays, primary screen, biochemical, small-molecule microarray, 635 nm fluorescence scan (AID 1110); conditions: LEFTY2 binding, higher = more signal
# Sequence of Left-right determination factor 2 (Homo sapiens) (O00292 whole entry, looked up): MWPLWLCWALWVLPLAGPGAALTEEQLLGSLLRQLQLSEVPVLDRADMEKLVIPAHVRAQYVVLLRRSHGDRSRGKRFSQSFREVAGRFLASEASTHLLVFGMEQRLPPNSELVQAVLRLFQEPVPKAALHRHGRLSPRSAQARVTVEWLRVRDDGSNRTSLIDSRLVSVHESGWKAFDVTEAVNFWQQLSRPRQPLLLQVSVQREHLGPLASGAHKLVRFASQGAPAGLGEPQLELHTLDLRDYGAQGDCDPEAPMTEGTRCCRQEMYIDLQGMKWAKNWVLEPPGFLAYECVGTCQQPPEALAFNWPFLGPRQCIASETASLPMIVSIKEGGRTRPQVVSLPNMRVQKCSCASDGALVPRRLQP
# [4] = biological target: Calmodulin-1 (Homo sapiens) (UniProt P0DP23); test: CALM1 binders on microarrays, EGTA buffer, profiling panel, biochemical, small-molecule microarray, Cy5-labelled CALM1 (AID 1111); conditions: Cy5-CALM1 binding fluorescence, higher = more signal;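 note: labelled calmodulin applied in Tris saline Tween buffer holding calcium plus EGTA and DTT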
# [5] = biological target: Calmodulin-1 (Homo sapiens) (UniProt P0DP23); test: calcium-bound CALM1 binders on microarrays, profiling panel, artefact control for SMM control-protein annotation, biochemical, small-molecule microarray, Cy5-labelled CALM1, plus calcium (AID 1112); conditions: Cy5-CALM1 binding fluorescence, higher = more signal;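 note: score merges spot fluorescence with signal to noise from triplicate slides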
# [6] = small-molecule microarray binders of probe aWnt5a, primary screen, biochemical, biotinylated probe, 635/667 nm fluorescence (AID 1113); conditions: higher = more signal;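 note: score merges 667 nm fluorescence intensity with signal-to-noise per printed feature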
# [7] = small-molecule microarray binders of probe aShh, primary screen, biochemical, biotinylated probe, 635/667 nm fluorescence (AID 1114); conditions: higher = more signal;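 note: probe is biotin-labelled aShh protein from a stem cell growth factor screen; measures binding of labelled protein to compounds printed on the slide; score merges feature fluorescence at 667 nm with signal-to-noise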
# [8] = small-molecule microarray binders of probe aNog, primary screen, biochemical, biotinylated probe, 635/667 nm fluorescence (AID 1115); conditions: higher = more signal;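 note: probe is biotinylated aNog protein used at 0.15 µg/mL for 1 h at 4 C; z-score combines 667 nm fluorescence of each spot with its signal to noise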
# [9] = biological target: Torsin-1A-interacting protein 1 (Homo sapiens) (UniProt Q5JTV8); test: LAP1 binders from COS7 cell lysate, primary screen, small-molecule microarray, 635/667 nm fluorescence (AID 1116); conditions: COS7-hLAP1 lysate binding, 635 nm fluorescence, higher = more signal
# Sequence of Torsin-1A-interacting protein 1 (Homo sapiens) (Q5JTV8 whole entry, looked up): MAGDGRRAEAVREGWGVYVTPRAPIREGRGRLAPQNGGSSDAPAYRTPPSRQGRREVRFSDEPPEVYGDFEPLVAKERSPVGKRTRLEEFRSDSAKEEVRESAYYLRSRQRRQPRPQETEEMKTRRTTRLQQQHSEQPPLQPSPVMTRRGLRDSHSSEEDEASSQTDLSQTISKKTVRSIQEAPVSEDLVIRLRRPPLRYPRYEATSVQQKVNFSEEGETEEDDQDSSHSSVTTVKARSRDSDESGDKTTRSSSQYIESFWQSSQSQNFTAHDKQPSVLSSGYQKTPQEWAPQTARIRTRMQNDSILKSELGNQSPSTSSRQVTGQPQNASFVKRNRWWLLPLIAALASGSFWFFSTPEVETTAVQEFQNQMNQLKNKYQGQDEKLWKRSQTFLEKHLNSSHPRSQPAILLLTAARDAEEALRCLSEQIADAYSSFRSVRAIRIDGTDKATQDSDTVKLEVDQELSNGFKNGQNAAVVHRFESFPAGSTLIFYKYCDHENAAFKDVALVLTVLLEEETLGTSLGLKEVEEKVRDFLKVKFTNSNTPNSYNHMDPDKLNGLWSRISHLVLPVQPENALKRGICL
# [10] = biological target: Alpha-bungarotoxin (Bungarus multicinctus) (UniProt P60615); test: alpha-bungarotoxin binders on microarray, profiling panel, artefact control for SMM control protein annotation, biochemical, small-molecule microarray, Alexa647 label, 635/667 nm fluorescence (AID 1117); conditions: alpha-BTX-A647 binding fluorescence, higher = more signal
# Sequence of Alpha-bungarotoxin (Bungarus multicinctus) (P60615 whole entry, looked up): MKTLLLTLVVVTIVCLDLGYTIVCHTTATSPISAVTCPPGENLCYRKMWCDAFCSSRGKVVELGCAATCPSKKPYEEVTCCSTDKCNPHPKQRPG
Compound,composite z-score [1],z-score [2],composite z-score [3],composite z-score [4],composite z-score [5],composite z-score [6],composite z-score [7],composite z-score [8],composite z-score [9],composite z-score [10]
O=C(NCC(F)(F)F)[C@@H]1c2ccccc2C(=O)N(Cc2cc(C(F)(F)F)cc(C(F)(F)F)c2)[C@H]1c1ccc(CO)cc1,0.236,-1.04,-0.244,-0.0722,0.122,0.0377,-0.0035,-0.103,0.653,0.0956
CN1C(=O)C2CC=C(C3=CCO[C@@H]3[C@H]3CCCN3S(=O)(=O)c3ccccc3[N+](=O)[O-])CC2C1=O (stereo not given in full),-0.351,-0.0844,-0.377,-0.194,-0.0107,-0.242,-0.2,-0.0116,0.0183,0.0302
Cc1ccc(S[C@]2(C(=O)NCc3ccccc3)CC(=O)N(Cc3ccccc3Cl)[C@@H]2c2ccc(CO)cc2)cc1,-0.0153,-2.79,-1.76,-0.272,0.273,-0.19,0.0858,0.308,-0.0706,-0.619
COCCCNC(=O)[C@@]1(Cc2ccccc2I)c2ccccc2C(=O)N(Cc2ccccc2OC)[C@H]1c1ccc(CO)cc1,1.39,-2.08,-0.43,0.0345,0.0879,-0.248,-0.0146,-0.537,-0.013,0.101
COC(=O)[C@@]1(Cc2ccc(F)cc2)[C@H]2c3cc(C(=O)N4CCCC4)n(Cc4ccc(C(F)(F)F)nc4)c3C[C@H]2CN1C(=O)c1ccccc1,1.18,-2.15,0.0089,2.16,0.557,0.106,-0.382,-1.06,0.873,0.615
C=C(COC)/C(=C/C[C@@H](OC(=O)c1ccncc1)c1ccccc1OCCO)c1cnc2ccccc2c1,1.24,-2.8,1.14,0.528,-0.469,0.067,0.111,0.361,1.47,2.96
C[C@@]1([C@@H](NS(=O)(=O)c2cccc3cccnc23)c2ccc(-c3ccccc3)cc2)C[C@H]1C1CCCCC1,0.917,-0.479,-0.504,1.02,1.38,0.122,1.05,2,0.562,0.33
C=CC[C@]12N=C(c3ccc(OCCCO)cc3)O[C@H]1c1ccccc1N(CCC)C2=O,0.685,-1.99,0.546,0.117,-0.267,0.0344,0.187,0.993,1.46,0.666
CC(C)(C)OC(=O)CC[C@]1(C(N)=O)N=C(c2ccc(OCCCO)cc2)O[C@H]1c1ccccc1N=[N+]=[N-],0.97,0.697,-0.143,1.53,1.1,0.0371,0.232,0.886,0.791,1.43
COCCCNC(=O)[C@@]1(c2ccc([N+](=O)[O-])cc2)CC(=O)N(C2CCCCC2)[C@@H]1c1ccc(CO)cc1I,-0.191,-1.9,-0.199,0.582,-0.0952,-0.0051,-0.0904,0.968,1.17,0.302
C=C[C@@H](CO)NS(=O)(=O)c1ccc(Br)cc1,-1.71,0.0931,-0.671,-1.05,-0.453,-0.208,-0.153,-0.158,0.127,-0.796
O=C1N(Cc2ccccc2)Cc2ccccc2C[C@@]12COC(c1ccc(OCCCO)cc1)=N2,1.19,-3.52,-0.0607,0.273,0.519,-0.043,0.0287,1.09,0.724,0.491
CO[C@H]1O[C@H](CO)[C@@H](OC(=O)Nc2ccccc2)[C@@H]2OC(=O)[C@@H](Cc3ccccc3)C/C=C/C[C@H](Cc3ccccc3)C(=O)O[C@@H]12,0.779,-0.897,-0.152,-0.0442,-0.845,-0.0721,-0.154,-0.125,0.235,0.224
CN(C)CCCCNC(=O)[C@H]1C[C@H]2C(=O)N[C@@H](CCCCN(C)C)C(=O)N2[C@H]1c1ccc(O)cc1,-1.01,0.448,0.435,-0.362,-0.873,-0.128,-0.229,-0.0446,-0.178,0.457
CC(C)Cc1ccc(CN2CC[C@@H](NC(=O)c3ccccc3)C2)cc1,-0.979,-4.02,0.0756,-0.816,-0.524,-0.159,-0.345,-0.367,0.367,1.01
C=C(COC)C(=O)CC[C@H](OC(C)=O)c1ccc(CO)o1,-1.05,0.272,0.451,0.44,-1.07,-0.152,-0.0709,-0.273,-0.534,0.706
O=C(O)C1=CC[C@H]2C(=O)N(c3ccccc3)C(=O)[C@@H]12,1.37,0.49,0.412,0.661,-0.388,0.155,0.369,0.883,0.769,0.955
C=CCC(OC(C)=O)[C@@H]1[C@@H](N(Cc2ccc(-c3ccccc3)cc2)C(=O)Cc2ccc(OC)cc2)c2cc(OCCCO)ccc2N1C(=O)Cc1ccc(OC)cc1 (stereo not given in full),-0.37,-0.496,0.055,0.194,0.7,0.055,-0.229,-0.128,0.468,0.171

Compound,composite z-score [1],z-score [2],composite z-score [3],composite z-score [4],composite z-score [5],composite z-score [6],composite z-score [7],composite z-score [8],composite z-score [9],composite z-score [10]
CC(C)(C)OC(=O)N1[C@@H](C=C(Br)Br)COC1(C)C,0.943,-0.213,0.514,-0.177,-0.41,-0.0944,-0.167,0.0051,1.29,0.398
CCCCCCc1nc(Cc2cc(OC)c(OC)c(OC)c2)c(C)c2c1[Si](C(C)C)(C(C)C)OC2,0.495,-0.715,0.0746,-0.0235,-0.128,-0.0721,0.14,-0.0587,0.18,-0.101
COc1ccc([Si](C)(C)[C@H]2[C@H](CC(=O)N(CCO)Cc3ccccc3)O[C@@]3(C(=O)N(Cc4cccc(N5CCCCC5=O)c4)c4ccccc43)[C@@H]2C)cc1,0.558,-4.06,0.384,-0.0075,0.117,-0.147,0.235,-0.0863,-0.0746,0.595
COCCOC(=O)N1C(=O)[C@@]2(c3cc(C#CCC(C(=O)OC)C(=O)OC)ccc31)[C@H](C(=O)N1CCc3cc(OC)c(OC)cc3C1)[C@H]1C(=O)O[C@H](c3ccccc3)[C@H](c3ccccc3)N1[C@@H]2c1ccccc1OCCO,1.36,-1.61,1.07,0.965,-0.226,-0.0125,1.57,-0.512,1.03,0.774
COC(=O)C1=CC(c2ccc(CO)cc2)=CC(C2CC2)N(Cc2cc3c(cc2Br)OCO3)C=C1C(=O)OC (stereo not given),1.32,-1.41,0.568,2.06,0.631,0.0251,0.254,0.564,2.15,2.47
C=CCOC(=O)[C@H]1[C@@H]2C(=O)O[C@@H](c3ccccc3)[C@@H](c3ccccc3)N2[C@@H](c2ccc(OCCOC(=O)[C@H]3C[C@H]4C(=O)NCC(=O)N4[C@H]3c3ccc(O)cc3)cc2)[C@]12C(=O)Nc1ccccc12,1.44,-2.07,0.506,1.18,-0.237,-0.0758,-0.16,-0.217,1.05,1.77
CC1CC/C=C\[C@H]2OC34C=CCN(C(C)C)C(=O)[C@H]3N(C(C)CO)C(=O)[C@@H]4C2C(=O)O1 (stereo not given in full),-0.607,-1.43,-0.334,-0.174,-0.824,-0.128,-0.304,-0.0381,0.0726,-0.215
COC(=O)C(CC#Cc1ccc2c(c1)[C@]1(C(=O)N2)[C@H](C(=O)NC[C@H](O)c2ccccc2)[C@H]2C(=O)O[C@H](c3ccccc3)[C@H](c3ccccc3)N2[C@@H]1c1ccc(O)cc1)C(=O)OC,-0.603,-1.7,-0.357,-0.113,-0.327,-0.217,-0.138,-0.121,-0.223,-0.111
N#Cc1ccc(NN2C(C(O)c3ccc(B(O)O)cc3)C=CC3CN(c4ccccc4)C(=O)C32)cc1 (stereo not given),-0.664,0.277,-0.193,0.0251,-0.408,-0.144,-0.237,-0.196,0.11,-0.0348
O=C1O[C@@H](c2ccccc2)[C@@H](c2ccccc2)N2[C@@H](c3ccc(OCCO)cc3)[C@]3(C(=O)Nc4ccc(C#CC5=CCCCC5)cc43)[C@@H](C(=O)Nc3nc4ccccc4s3)[C@H]12,0.597,-1.88,-0.005,0.516,-0.188,0.0243,-0.708,0.704,0.0065,0.4
COc1ccc([Si](C)(C)[C@H]2[C@H](CC(=O)N3CCC[C@H]3CO)O[C@@]3(C(=O)N(C)c4ccccc43)[C@@H]2C)cc1,0.442,-0.812,0.239,-0.13,0.297,-0.0721,-0.0368,-0.0094,1.13,0.557
COc1ccc([Si](C)(C)[C@@H]2[C@@H](CC(=O)N(CCO)Cc3ccccc3)O[C@]3(C(=O)N(Cc4cccc(I)c4)c4ccccc43)[C@H]2C)cc1,1.28,-3.82,0.741,2.83,1.21,-0.0425,0.564,0.0051,0.319,0.855
CC[C@@H](O[Si](C#C[Si](C(C)C)(C(C)C)C(C)C)(C(C)C)C(C)C)c1cn(Cc2cccc(Cl)c2)nn1,0.906,-0.959,0.374,0.0371,-0.461,-0.0194,-0.154,-0.124,0.403,0.485
[N-]=[N+]=Nc1ccccc1C[C@]1(C(=O)N2CCCCC2)N=C(c2ccc(OCCCO)cc2)O[C@H]1c1ccccc1,-0.0987,-2.42,0.0344,1.8,0.727,0.0101,0.202,-0.544,0.824,1.93
C=C(C)C1CN([C@H](CO)c2ccccc2)C(=O)/C1=C\c1ccccc1 (stereo not given in full),-0.165,-1.56,0.241,-0.565,-0.754,-0.144,-0.289,0.172,0.189,-0.173
O=C/C=C/c1ccc(-c2ccccc2)cc1,-1.06,0.861,0.435,-0.501,-0.524,-0.129,-0.341,-0.739,-0.0833,0.27
[N-]=[N+]=NCc1ccccc1C[C@]1(C(=O)N2CCCCC2)COC(c2ccc(OCCCO)cc2)=N1,0.288,-2.57,0.227,0.103,-0.171,-0.255,0.262,-0.694,2.29,0.49
